Shown are actives, neighbours in structure and some others; about 3.8% of the full set was active somewhere.
KLK7 zymogen act – proKLK7 zymogen activators, primary screen, biochemical, fluorescence intensity; purified proKLK7, EDANS-DABCYL substrate fluorescence; 100% is mature enzyme control, 0% vehicle; activation, % at 7 µM; Kallikrein-7 (Homo sapiens), P49862; AID 652039, 2013; 0.9% of 370,000 active;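 active = activation above the mean of all tested compounds plus 3 SD, computed per campaign excluding outliers beyond control limits, cut at about 13% in these data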
ADAM10 inh – human ADAM10 inhibitors, primary screen, biochemical, QFRET, HTS; inhibition, % at 7 µM; recombinant ADAM10, EDANS/DABCYL FRET peptide cleavage, 3 h; 0.62% of 370,000 active; AID 720582, 2013; Disintegrin and metalloproteinase domain-containing protein 10 (Homo sapiens), O14672;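 active = inhibition above a per-campaign cutoff equal to the mean of compounds falling between control-based bounds plus 3 SD, cut at about 20% in these data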;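 also: 0% = DMSO wells while the 100% control is not disclosed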
Target sequence (O14672 214-748 limits assumed): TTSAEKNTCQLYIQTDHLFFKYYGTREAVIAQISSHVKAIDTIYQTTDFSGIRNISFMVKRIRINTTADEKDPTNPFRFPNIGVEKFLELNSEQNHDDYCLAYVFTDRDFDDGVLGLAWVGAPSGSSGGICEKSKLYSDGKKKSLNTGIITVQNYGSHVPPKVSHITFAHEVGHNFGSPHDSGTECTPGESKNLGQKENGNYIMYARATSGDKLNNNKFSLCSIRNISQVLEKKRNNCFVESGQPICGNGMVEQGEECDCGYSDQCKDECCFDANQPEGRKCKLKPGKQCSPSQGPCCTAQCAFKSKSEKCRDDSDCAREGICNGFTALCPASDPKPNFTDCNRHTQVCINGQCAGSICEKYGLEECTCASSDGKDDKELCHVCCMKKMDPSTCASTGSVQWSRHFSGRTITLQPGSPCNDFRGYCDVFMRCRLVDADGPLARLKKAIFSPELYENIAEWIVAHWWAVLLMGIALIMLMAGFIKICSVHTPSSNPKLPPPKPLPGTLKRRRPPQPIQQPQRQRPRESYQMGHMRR
FGF22 binding – binders of human FGF22 protein, primary screen, FGF22 synaptogenesis inhibitor project, biophysical, thermal shift, single point; recombinant FGF22 thermal shift, SYPRO orange fluorescence; percent of sucrose octasulfate shift, DMSO zero; activity (Tm shift, normalised), % at 9.99 µM; 1.5% of 340,000 active; Fibroblast growth factor 22 (Homo sapiens), Q9HCT0;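 active = mean Tm shift, scaled 0 neutral to 100 positive control, at about 1.3% or above, every replicate too, limit read from the data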
rRNA inh HTS – reduced GFP signal of wild-type E. coli, primary screen, bacterial rRNA inhibitor project, GFP/RFP fluorescence, OD600, single point; E. coli WT GFP vs humanized-ribosome RFP mutants, 24 h; active compounds read low; DMSO median 0, no signal -100; GFP signal change (wild-type ribosome), % (test concentration not listed); 1.6% of 350,000 active; AID 720706, 2013;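 active = significant combined selectivity score with lowered wild-type GFP, culture density cut under 30%, mutant RFP and density less affected; inactive = any of these conditions unmet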
ADAM17 inh – ADAM17 inhibitors, primary screen, biochemical, QFRET; Disintegrin and metalloproteinase domain-containing protein 17 (Homo sapiens), P78536; recombinant ADAM17, EDANS/DABCYL FRET peptide cleavage; inhibition, % at 6.95 µM; 0.83% of 370,000 active;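 active = inhibition above the mean of compounds lying between control limits plus 3 SD, set per campaign, cut at about 8.5% in these data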;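 also: 0% = DMSO-only wells as the low control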
Starred values were filed as active, the others as inactive; i = inactive; x = not tested or not shown.

SMILES	KLK7 zymogen act	ADAM10 inh	FGF22 binding	rRNA inh HTS	ADAM17 inh
CC(C)[C@H](NC(=O)c1ccccc1)C(=O)OCC(=O)Nc1ccc(S(=O)(=O)N2CCOCC2)cc1	-0.2	-4.8	42.9*	7.5	-2.1
O=C(NCCCN1CCOCC1)c1ccc2c(c1)N(Cc1ccc(F)cc1)CCS2	-11.8	i	-0.1	-5.3	i
C[C@H](NC(=O)Cc1cccc2ccccc12)C(=O)NCc1ccccc1	0.5	-5.1	-0.5	-31.6*	-9.2
CC(=O)C1=CCC(c2ccc(C)cc2)N(S(=O)(=O)c2ccc(C)cc2)C1 (centres undefined)	-0.5	-2.8	0.1	5.5	-5.8
C/C(=N\NC(=O)CCc1c(C)n[nH]c1C)c1ccc([N+](=O)[O-])cc1	-1.1	-2.5	0.1	-1.6	1.9
CCCn1c(SCC(=O)NC(=O)NC(C)(C)C)n[nH]c1=O	0.1	3.0	43.2*	7.7	2.1
c1ccc(Nc2nc(N3CCCC3)nc(N3CCOCC3)n2)cc1	-0.3	-2.4	0.1	3.3	-2.3
O=C(COc1ccccc1)N1CCN(c2nnc(-c3ccccc3)c3ccccc23)CC1	-0.4	-0.2	x	x	1.4
COc1cc(C(=O)Nc2cccc(-c3nnc(-c4ccco4)o3)c2)ccc1OC(C)=O	0.6	-0.6	44.0*	x	6.1
COc1cc(/C=C2\CCCc3c2nc2ccccc2c3C(=O)O)cc(OC)c1O	0.9	-6.6	0.2	6.4	-6.1
COc1ccccc1NC(=O)N[C@H]1CC[C@H](CCn2cc(-c3ccccc3OC)nn2)O[C@@H]1CO	x	x	0.7	x	x
O=C(O)c1ccc(Cn2cc(C(F)(F)F)ccc2=O)cc1	0.7	-5.5	43.1*	4.3	-3.1
C[C@H]1CCCCO[C@H](CN(C)S(=O)(=O)c2ccccc2)[C@@H](C)CN([C@@H](C)CO)C(=O)c2cc(NC(=O)Nc3ccc(F)cc3)ccc2O1	x	x	0.3	2.6	x
CC(C)(C)c1cc(C(c2cccnc2)N2CCN(CCO)CC2)cc(C(C)(C)C)c1O (centres undefined)	0.3	-0.1	0.3	-30.1*	-0.9
CN(C)C(=O)c1cc(C(=O)c2ccccc2Cl)c[nH]1	0.1	-4.1	43.0*	4.0	-0.2
Cc1[nH]c2ccc(F)cc2c1CCN(Cc1cccnc1)C(=S)Nc1cccc(F)c1	0.5	17.2	43.5*	-50.7	6.8
COc1ccc2c3c(n(C)c2c1)[C@@H](CO)NCC31CN(C(=O)Nc2ccc(F)cc2F)C1	x	x	-0.1	1.7	x
COc1cccc(-c2noc(-c3cccs3)n2)c1	-0.5	3.1	x	x	-0.7
COC(=O)CC1(c2ccc(OC)cc2)C(=O)c2ccccc2C1=O	-0.4	-2.6	-0.1	-25.9*	0.7
CO[C@H]1CN(C)C(=O)c2ccc(NC(=O)C3CCOCC3)cc2OC[C@@H](C)N(C(=O)c2ccccc2)C[C@@H]1C	x	x	x	1.3	x
Cc1ccc(NC(=O)/C(=C/c2cccs2)NC(=O)c2ccco2)c(C)c1	-0.2	-6.2	0.2	-30.3*	-0.1
COc1ccccc1C(=O)/C=C/c1ccc(N2CCCCC2)c([N+](=O)[O-])c1	-0.2	-1.7	0.1	-11.5	2.4
C/C(=N\NC(=O)CCc1c[nH]c2ccccc12)c1ccc([N+](=O)[O-])cc1	-0.1	-1.0	43.7*	2.6	-1.3
O=C(CN1CCOCC1)N[C@H]1CC[C@@H](CCNC(=O)C2CCCCC2)O[C@@H]1CO	x	x	0.0	3.9	x
Cc1cc(C(=O)COc2ccc(Cl)cc2Br)c(C)n1C	0.1	3.5	-0.2	-45.5*	-0.2
COC(=O)c1sc(-c2ccc(Cl)cc2)cc1NC(=O)CSCC(=O)O	-0.1	-137.8	-0.7	-41.5*	-57.3
COc1ccc(-c2cc(C(=O)N3CCN(c4ncccn4)CC3)c3ccccc3n2)c(OC)c1	0.1	-48.9	x	x	-19.9
CCC(=O)Nc1ccc2c(c1)C(=O)N(C)[C@@H]1CC[C@H](CC(=O)NC3Cc4ccccc4C3)O[C@@H]1CO2	x	x	0.3	-3.1	x
COc1ccc(CN(C)C[C@@H]2OCCCC[C@@H](C)Oc3ccc(NS(=O)(=O)c4c(C)noc4C)cc3C(=O)N([C@@H](C)CO)C[C@@H]2C)cc1	x	x	-0.1	1.9	x

Bioassay records: PubChem, several laboratories
